Compound activity from PubChem BioAssay.
Most compounds without a hit are left out; they make up all but 5.3% or so of the library.
HIF act – HIF pathway transcriptional activators, primary screen, cell-based, U2OS HRE-luciferase, luminescence; activation, % at 7.5 µM (by protocol); actives 0.32% (n = 300,000); U2OS HRE-luciferase reporter; normalized: DMSO 0%, desferrioxamine 100%;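 active means mean activation of at least 10% of the iron chelator positive control signal, with at least half of replicates also reaching 10%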
SUMO Mot1 rescue – yeast Mot1-301 growth rescue at high temperature, primary screen, SUMOylation pathway inhibitor project, S. cerevisiae, ATP luminescence, 38.5C | S. cerevisiae Mot1-301 growth rescue; percent above DMSO median, 100 means doubled | growth rescue, % at 18.8 µM | actives 1% (n = 320,000);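 active means every valid replicate shows activation above 250% relative to neutral control wells; inactive means the rest, any valid replicate at or below 250%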
M18AAP inhibitor – PfM18AAP inhibitors, malaria aminopeptidase, primary screen, biochemical, QFRET, recombinant enzyme; H-Glu-NHMec fluorogenic cleavage; inhibition, % at 7.35 µM; actives 1.2% (n = 290,000); AID 1822, 2009;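 active means inhibition above the campaign mean inhibition over all tested compounds plus 3 SD, cut at about 28% in these data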
ALR H2O2 inh – inhibitors of human ALR sulfhydryl oxidase, primary screen, biochemical, H2O2 detection, HRP-luminol luminescence, single point | inhibition, % (concentration not given with the values) | FAD-linked sulfhydryl oxidase ALR (Homo sapiens), P55789 | actives 3.8% (n = 290,000) | purified ALR, DTT oxidation;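 active means mean replicate inhibition above about 79%, with every replicate also reaching it, limit read from the data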
Target sequence (P55789 whole entry, looked up): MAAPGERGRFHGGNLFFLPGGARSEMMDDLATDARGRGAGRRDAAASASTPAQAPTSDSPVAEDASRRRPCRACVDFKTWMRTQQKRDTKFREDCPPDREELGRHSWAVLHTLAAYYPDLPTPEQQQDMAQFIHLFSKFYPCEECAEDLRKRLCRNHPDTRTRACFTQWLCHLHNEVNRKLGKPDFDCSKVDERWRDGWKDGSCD
A number is an active result; i = inactive; nt = no result given; + = active, no number.

SMILES	HIF act	SUMO Mot1 rescue	M18AAP inhibitor	ALR H2O2 inh
CCN(CCCNC(=O)C1CCC(=O)N1C(C)C)c1cccc(C)c1 (configuration not stated)	i	i	i	99
CCN(CC)CCNC(=O)Cc1nn(Cc2ccccc2)c(=O)c2ccccc12	i	i	i	i
CC(CS(=O)(=O)c1ccc2ccccc2c1)N1CCN(C2CCCCC2)CC1 (configuration not stated)	nt	nt	i	nt
O=C(CCCC1=NS(=O)(=O)c2ccccc2N1)N1CCN(c2ccc(Cl)cc2)CC1	i	i	i	96
COc1ccc(-c2nc(CSCC(=O)NC3CCCc4ccccc43)c(C)o2)cc1OC (configuration not stated)	i	i	i	nt
CC(=O)c1cccc(NC(=O)C(C)N2CCc3ccccc3C2)c1 (configuration not stated)	i	i	i	i
CC(C)N(CCC(=O)c1ccc2ccccc2c1)Cc1ccccc1	nt	i	nt	97
O=C1NCCC/C1=N\Nc1ccc(Br)cc1	i	i	i	99
CCOC(=O)COc1cccc2c(=O)n(CC(=O)N3CCCc4ccccc43)ccc12	i	i	i	97
Cc1ccccc1NS(=O)(=O)c1ccc2c3c(cccc13)C(=O)N2C	i	351	i	i
COc1ccc(Br)cc1C(=O)Nc1ccc(O)cc1	i	i	i	99
CCOc1cc(C(=O)N/N=C/C2CC=CCC2)cc(OCC)c1OCC (configuration not stated)	i	i	i	i
CNC(=O)c1sc(N2N=C3/C(=C/c4ccccc4)CCCC3C2c2ccccc2)nc1C (configuration not stated)	i	i	i	99
Cc1[nH]c(=O)[nH]c(=O)c1/C=C/C(=O)O	i	853	i	nt
O=c1cc(-c2ccccc2)[nH]n1-c1nc2ccccc2s1	i	i	i	i
COCCNC(=O)/C(C#N)=C/c1ccc(O)cc1	i	i	i	87
CCCCc1c(O)nc(SCC(=O)N2CCOCC2)[nH]c1=O	i	i	i	98
CCOC(=O)/C(C#N)=C/c1cc2ccc(C)cc2nc1Cl	i	i	i	96
Cc1ccc(CNC(=S)Nc2ccc(NS(=O)(=O)c3ccc(C)cc3)cc2)cc1	i	i	i	i
CCn1cc(S(=O)(=O)NCCc2ccccc2OC)cn1	i	i	i	i
COc1cccc(C(C(=O)NC(C)(C)C)N(CC(C)C)C(=O)CCC(=O)Nc2cc(C)on2)c1OC (configuration not stated)	i	i	i	i
CCOC(=O)c1nn(-c2ccc(C)cc2)cc1O	i	i	i	i
C#CCN(CC=C)C(=O)c1ccc(OC2CCN(S(=O)(=O)N(C)C)CC2)cc1	i	i	i	i
CNCc1ccccc1Sc1cccc(O)c1	i	i	i	i
COCCNC(=O)C(=O)NNS(=O)(=O)c1ccc(Cl)cc1	i	i	i	i
SMILES	HIF act	SUMO Mot1 rescue	M18AAP inhibitor	ALR H2O2 inh
CCCc1nc(NC(=O)c2ccccc2)nc(NC(=O)c2ccccc2)n1	i	i	i	i
O=C(NNC(=O)c1ccc(Br)s1)NC1CCCCC1	i	i	28	i
Cn1ccnc1Sc1nc2ccccc2nc1NS(=O)(=O)c1ccccc1	i	i	28.8	i
CCOC(=O)c1[nH]c2cc(OC)c(OC)cc2c1NC(=O)c1ccc2c(c1)OCO2	i	i	i	i
N#Cc1nccnc1S(=O)(=O)c1cccs1	i	361	i	i
O=C(CSc1cccc[n+]1[O-])N1CCCCCC1	i	i	i	i
CC1C(=O)N2CCCc3cc(NS(=O)(=O)c4ccccc4)cc1c32 (configuration not stated)	i	i	nt	i
CC(C)=CCCC1(C)C=Cc2c(c(C)cc3c2[nH]c2cc(O)ccc23)O1 (configuration not stated)	i	i	nt	i
CC(=O)Nc1ccc(SCC(=O)c2cc(C)n(-c3ccccc3F)c2C)cc1	i	i	i	98
CCOC(=O)NC1(Nc2ccc(Cl)cn2)Oc2ccccc2O1	nt	nt	56.7	nt
NC(=O)Nc1ccc(Nc2ccccc2)cc1	i	i	i	99.0
Cc1ccc(-c2nc(CSCC(=O)Nc3cc(C)on3)c(C)o2)cc1	i	i	i	nt
Cc1ccc(COc2ccccc2C(=S)N2CCCC2)cc1	i	i	28.2	i
CCC(CC)NC(=O)c1nn(Cc2ccccc2)c(=O)c2ccccc12	i	i	i	nt
COc1c2ccoc2nc2c(OC)c(OCC(O)C(C)(C)O)ccc12 (configuration not stated)	nt	i	i	i
O=[N+]([O-])c1ccc2nc(CCCc3nc4ccc([N+](=O)[O-])cc4[nH]3)[nH]c2c1	i	i	i	i
Cc1ccc(CN2CCN(c3cccc4[nH]ccc34)CC2)cc1	i	i	i	99
CCn1ccnc1CN(C)C(=O)c1ccc(OC2CCN(CCc3ccccc3)CC2)cc1	i	nt	i	i
C=CCCC(=O)N1CCCC(Cc2cccc(Cl)c2)(C(=O)OCC)C1 (configuration not stated)	i	i	i	nt
O=C(CC(Nc1ccccc1Cl)C(=O)O)c1ccccc1 (configuration not stated)	i	nt	i	97.5
COC(=O)CCC/C=C1/SCC(NC(=O)c2ccccc2)C1O (configuration not stated)	i	i	i	97
Cc1ccc(N2CCN(S(=O)(=O)c3c(C)nc4scc(C)n4c3=O)CC2)c(C)c1	i	i	i	i
CCC(C)Nc1cc(C)nc2ncnn12 (configuration not stated)	i	+	i	i
CN1C(=O)c2cccc3c(S(=O)(=O)Nc4ccccn4)ccc1c23	i	280	i	i
Cc1cc(=O)[nH]c(SCC(=O)Nc2nc3c(s2)CCCC3)n1	i	i	i	99
SMILES	HIF act	SUMO Mot1 rescue	M18AAP inhibitor	ALR H2O2 inh
COc1ccc(CCNC(=O)CSc2ccc3ccccc3c2)cc1OC	i	i	i	99
C[C@H](CO)N1C[C@H](C)[C@@H](CN(C)C(=O)NC2CCCCC2)Oc2c(NC(=O)Cc3ccccc3)cccc2C1=O	nt	i	nt	i
CCSCc1nnc(SCC(=O)Nc2cccc(C(C)=O)c2)n1C	i	i	i	i
CC(=O)Nc1ccc(S(=O)(=O)NNC(=O)COc2cc(C)ccc2C(C)C)cc1	nt	i	i	98.9
Cc1cccc(C(=O)Nc2ccc(C(=O)Nc3ccc(O)cc3)cc2)c1	i	i	i	i
O=C(CS(=O)c1ccccc1[N+](=O)[O-])Oc1ccc(Br)cc1 (configuration not stated)	i	i	i	78
Cc1ccccc1C(=O)NC1CCN(C(=O)N(c2ccccc2)c2ccccc2)CC1	i	i	i	86
CCCCc1c(O)nc(SCC(=O)c2ccccc2)n(-c2ccccc2C)c1=O	i	i	i	97
COc1ccc(C(O)(CCc2ccccc2)CCN2CCCCC2)cc1 (configuration not stated)	i	i	i	i
CCCCOc1ccc(CC2CCC(=O)NC2=O)cc1 (configuration not stated)	i	+	i	i
CCOC(=O)N1CCC(Nc2c(NCCN3CCN(Cc4ccccc4)CC3)c(=O)c2=O)CC1	i	i	i	i
O=[N+]([O-])c1cc([N+](=O)[O-])c(N2CCCCCC2)cc1NCCO	i	i	i	i
CC1CCN(CC(=O)N2c3ccccc3CCc3ccccc32)CC1	i	i	i	84
